The list is not random: actives were taken first. Their share in the collection is about 4.8%.
DAX1 inh-1 = NR0B1 (DAX1) inhibition | hit rate 0.99% among 340,000 | P51843 | inhibition, % at 6.75 µM | AID 504766 | HEK293 Gal4-DAX1 luciferase reporter, luminescence;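 active means inhibition above the mean over all tested compounds plus 3 SD, cut at about 4.2% in these data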;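 further: 0% = DAX1-transfected cells with DMSO and 100% = empty-vector control cells with DMSO; inhibition shows as a rise in luminescence from relieved DAX1 repression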
Target sequence (P51843 207-470 limits assumed): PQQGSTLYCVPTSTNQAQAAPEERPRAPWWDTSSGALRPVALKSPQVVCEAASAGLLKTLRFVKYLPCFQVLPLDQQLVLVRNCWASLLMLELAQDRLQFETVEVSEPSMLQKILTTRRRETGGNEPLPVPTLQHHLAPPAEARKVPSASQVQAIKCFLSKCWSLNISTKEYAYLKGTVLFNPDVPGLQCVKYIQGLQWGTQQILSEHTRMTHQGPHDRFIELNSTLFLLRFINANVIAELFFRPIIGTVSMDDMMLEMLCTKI
SMARCA2 act = SMARCA2 function activation, primary screen; MG213 cells, MMTV-luciferase reporter, dexamethasone, overnight; activation, % at 9.1 µM; hit rate 1% among 370,000; AID 652017; in the data active means activation above about 7.8%;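 further: 0% = vehicle wells and 100% = reference activator wells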
hcDAF12 agonist = H. contortus DAF-12 activation, primary screen. activation, % at 6.8 µM. HEK293 hcDAF-12 lit1-tk-luc reporter, luminescence; 0% DMSO, 100% Δ7-dafachronic acid. hit rate 1.4% among 370,000;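 active means activation above the mean of all tested compounds plus 3 SD, cut at about 5.5% in these data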;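 further: 100% = response to 3 µM Δ7-dafachronic acid high control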
hgDAF12 agonist = hgDAF-12 agonism, primary luciferase screen; activation, % at 6.8 µM; HEK293 GAL4-hgDAF12 UAS-luciferase reporter, agonist luminescence; normalized to butyrate control; hit rate 1.8% among 370,000; AID 687014;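 active means activation above a cutoff set at the mean of all screened compounds plus 3 SD, cut at about 10% in these data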;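 further: 0% = DMSO wells and 100% = sodium butyrate wells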
ssDAF-12 act = S. stercoralis DAF-12 activation, primary screen | HEK293 ssDAF-12/GRIP1 lit1-tk-luc reporter, luminescence; % of 3 µM dafachronic acid response | activation, % at 6.8 µM | hit rate 1% among 370,000 | AID 652126;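 active means activation above the mean over all tested compounds plus 3 SD, cut at about 0.9% in these data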;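 further: 0% = DMSO-only wells and 100% = 3 µM delta7-dafachronic acid wells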
DAX1 inh-2 = DAX1 (NR0B1) inhibition, primary screen; HEK293T StAR-luciferase reporter, SF-1/DAX-1 repression relief; inhibition, % at 6.8 µM; hit rate 1.1% among 370,000; AID 652010;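 active means inhibition above the mean over all tested compounds plus 3 SD, cut at about 3.6% in these data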;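 further: 0% = DAX-1 cells with DMSO and 100% = cells lacking DAX-1 with DMSO; higher inhibition means more luminescence from relief of DAX-1 repression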
SMARCA2 conf = confirmation of SMARCA2 (BRM) function activators; shares compounds with SMARCA2 act; MG213 cells, MMTV-luciferase with dexamethasone, luminescence, overnight; MG213 cells expressing E1A, Rb sequestered; DMSO wells 0%, reference activator 100%; activation, % at 9.1 µM; hit rate 30% among 3,500;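 active means activation above its plate's cutoff, the mean activation of tested wells plus 3 SD, cut at about 7.9% in these data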
GAL4-VP16 Luc = counter-screen for SMARCA2 activators: GAL4-VP16 luciferase reporter activation | shares compounds with SMARCA2 act | HEK293 GAL4-VP16 pG5luc reporter, luciferase luminescence; scaled: DMSO wells 0%, SAHA wells 100% | activation, % at 9.1 µM | hit rate 41% among 3,500;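 active means activation above the solvent-only control well mean plus 3 SD, averaged across control plates, cut at about 5.2% in these data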
Numbers without * were called inactive.

O=C(Nc1ccccc1Cl)c1ccc(Cl)cc1Cl was read as DAX1 inh-1 0.8, SMARCA2 act 4.3, hcDAF12 agonist -0.6, hgDAF12 agonist 4.0, ssDAF-12 act -0.6 and DAX1 inh-2 -0.1.
For C=CCn1c(=NC(=O)c2ccc(S(=O)(=O)N3CCCc4ccccc43)cc2)sc2cc(S(N)(=O)=O)ccc21 the results were DAX1 inh-1 -1.6, SMARCA2 act -2.3, hcDAF12 agonist -1.6, hgDAF12 agonist -1.5, ssDAF-12 act -1.4 and DAX1 inh-2 0.0.
Screening CCN1CCCC1CNCC(O)COc1ccc(C(C)(C)C)cc1C (centres undefined) returned DAX1 inh-1 0.4, SMARCA2 act -1.5, hcDAF12 agonist 0.4, hgDAF12 agonist -1.4, ssDAF-12 act -0.8 and DAX1 inh-2 0.0.
For CC(C)(C)c1nnc(SCC(=O)Nc2ccc(N3CCCCC3)cc2)n1N the results were DAX1 inh-1 0.3, SMARCA2 act 5.4, hcDAF12 agonist 0.7, hgDAF12 agonist 4.3, ssDAF-12 act -0.2 and DAX1 inh-2 1.4.
`CC(=O)Nc1ccc(NC(=O)C(C)OC(=O)/C(C#N)=C/c2ccc(N(C)C)cc2)cc1` (centres undefined) gave DAX1 inh-1 1.7, SMARCA2 act 8.0*, hcDAF12 agonist 1.2, hgDAF12 agonist 8.3, ssDAF-12 act -0.4, DAX1 inh-2 2.1, SMARCA2 conf 8.7* and GAL4-VP16 Luc 7.3*.
For O=C(Nc1ccc(NC(=O)c2ccc(Cl)cc2Cl)cc1)c1ccc2c(c1)OCO2 the results were DAX1 inh-1 -1.6, SMARCA2 act 3.3, hcDAF12 agonist 0.7, hgDAF12 agonist 0.4, ssDAF-12 act -1.0 and DAX1 inh-2 0.0.
Cc1sc2nc(CSC(C)C(=O)N3CCOCC3)[nH]c(=O)c2c1C (centres undefined) was read as DAX1 inh-1 1.0, SMARCA2 act 0.4, hcDAF12 agonist 2.4, hgDAF12 agonist -1.9, ssDAF-12 act -1.2 and DAX1 inh-2 0.6.
`COc1cc(/C=N/NS(=O)(=O)c2ccc(C)cc2)ccc1OCc1cccc(C(=O)O)c1` gave DAX1 inh-1 -8.1, SMARCA2 act 9.5*, hcDAF12 agonist 2.5, hgDAF12 agonist 10.5*, ssDAF-12 act -0.4, DAX1 inh-2 1.5, SMARCA2 conf 6.5 and GAL4-VP16 Luc 18.9*.
Screening CN1C(=O)NC(NS(=O)(=O)c2ccc(N)cc2)(C(F)(F)F)C1=O (centres undefined) returned DAX1 inh-1 -0.7, SMARCA2 act 0.0, hcDAF12 agonist 1.2, hgDAF12 agonist -0.5, ssDAF-12 act -1.9 and DAX1 inh-2 -0.1.
Cc1cc(C)cc(C(=O)NCC(=O)OCC(=O)NC2CCCc3ccccc32)c1 (centres undefined) was read as DAX1 inh-1 -0.7, SMARCA2 act -2.5, hcDAF12 agonist -0.6, hgDAF12 agonist -1.5, ssDAF-12 act -1.0 and DAX1 inh-2 1.3.
For Cc1occc1C(=O)NNC(=S)Nc1ccccc1 the results were DAX1 inh-1 2.0, SMARCA2 act 9.3*, hcDAF12 agonist 1.0, hgDAF12 agonist 11.8*, ssDAF-12 act -0.3, DAX1 inh-2 2.1, SMARCA2 conf 5.4 and GAL4-VP16 Luc 6.8*.
Cc1ccc(C(=O)Nc2ccc(F)cc2)cc1NC1=NC2CS(=O)(=O)CC2S1 (centres undefined) was read as DAX1 inh-1 -0.2, SMARCA2 act 9.8*, hcDAF12 agonist 1.2, hgDAF12 agonist -1.2, ssDAF-12 act -1.3, DAX1 inh-2 2.1, SMARCA2 conf -5.2 and GAL4-VP16 Luc 1.5.
O=C(Nc1ccc2c(c1)OCO2)c1c(F)c(F)c(F)c(F)c1F was read as DAX1 inh-1 -0.1, SMARCA2 act 0.5, hcDAF12 agonist -1.4, hgDAF12 agonist 3.8, ssDAF-12 act -1.3 and DAX1 inh-2 -0.2.
Screening O=C(CNS(=O)(=O)c1ccccc1)OCC(=O)c1ccc(OC(=O)c2ccccc2)cc1 returned DAX1 inh-1 0.8, SMARCA2 act 8.7*, hcDAF12 agonist -2.1, hgDAF12 agonist -2.1, ssDAF-12 act -0.5, DAX1 inh-2 0.3, SMARCA2 conf 18.0* and GAL4-VP16 Luc 2.2.
For Cc1nnc(NC(=O)c2ccccc2Br)s1 the results were DAX1 inh-1 -0.5, SMARCA2 act 1.8, hcDAF12 agonist 0.0, hgDAF12 agonist 0.8, ssDAF-12 act -1.0 and DAX1 inh-2 1.2.
For O=C(NCc1cccc(Cl)c1)c1ccc2c(c1)OCCO2 the results were DAX1 inh-1 -2.6, SMARCA2 act 0.6, hcDAF12 agonist 0.1, hgDAF12 agonist 1.0, ssDAF-12 act -1.1 and DAX1 inh-2 0.8.
`C[C@H](CO)N1C[C@H](C)[C@@H](CN(C)C(=O)Nc2ccc3c(c2)OCO3)Oc2ccc(NC(=O)Cc3ccccc3)cc2C1=O` gave DAX1 inh-1 1.4, SMARCA2 act -0.5, hcDAF12 agonist 0.8, hgDAF12 agonist -0.2, ssDAF-12 act -1.3 and DAX1 inh-2 0.3.
Screening CCN(CC)C(=O)C1=C(C)N(Cc2ccccc2)C(=O)C(CC(=O)NCc2cccs2)C1 (centres undefined) returned DAX1 inh-1 -0.1, SMARCA2 act 1.1, hcDAF12 agonist -0.5, hgDAF12 agonist -0.7, ssDAF-12 act -0.1 and DAX1 inh-2 0.0.
Screening CC(=O)c1ccc(NC(=O)c2cccc(NC(=O)c3ccccc3)c2)cc1 returned DAX1 inh-1 -0.3, SMARCA2 act 3.2, hcDAF12 agonist -1.9, hgDAF12 agonist 1.0, ssDAF-12 act -2.2 and DAX1 inh-2 -0.4.
COc1cc(CN(C(=S)NCC(=O)NC2CC2)C2CCCC2)cc(OC)c1OC was read as DAX1 inh-1 -1.9, SMARCA2 act 9.6*, hcDAF12 agonist 0.0, hgDAF12 agonist -0.3, ssDAF-12 act -0.9, DAX1 inh-2 0.8, SMARCA2 conf -2.5 and GAL4-VP16 Luc 0.2.
`Cc1ccc(OCCN2CCN(C)CC2)c([N+](=O)[O-])c1` gave DAX1 inh-1 1.0, SMARCA2 act -1.2, hcDAF12 agonist 0.5, hgDAF12 agonist 5.5, ssDAF-12 act -0.9 and DAX1 inh-2 -0.3.
Clc1ccc(C=Cc2ccccn2)cc1 was read as DAX1 inh-1 2.8, SMARCA2 act 19.2*, hcDAF12 agonist 5.5, hgDAF12 agonist 13.0*, ssDAF-12 act 0.6, DAX1 inh-2 3.3, SMARCA2 conf 5.8 and GAL4-VP16 Luc 8.0*.
O=c1[nH]sc2ccccc12 was read as DAX1 inh-1 -1.0, SMARCA2 act 8.9*, hcDAF12 agonist 2.2, hgDAF12 agonist -2.1, ssDAF-12 act -1.8, DAX1 inh-2 -1.0, SMARCA2 conf -0.2 and GAL4-VP16 Luc 1.8.
`O=C(O)CCCNS(=O)(=O)c1ccc(F)cc1` gave DAX1 inh-1 0.1, SMARCA2 act 8.8*, hcDAF12 agonist -0.7, hgDAF12 agonist -1.1, ssDAF-12 act -1.1, DAX1 inh-2 -0.2, SMARCA2 conf 4.7 and GAL4-VP16 Luc -0.3.
CCCCOc1ccc(C(=O)NC2CCCCN(CC)C2=O)cc1 (centres undefined) was read as SMARCA2 act -2.1, hcDAF12 agonist -1.3, hgDAF12 agonist 7.4, ssDAF-12 act -1.1 and DAX1 inh-2 0.0.

Assay outcomes (PubChem)
